DT40 TDP1 CPT: qHTS for Inhibitors of human tyrosyl-DNA phosphodiesterase 1 (TDP1): qHTS in cells in presence of CPT; chicken DT40 Tdp1-/-;hTDP1 cells + 20 nM CPT, ATP luminescence, 48 h; Potency, µM (series often up to 46.2 µM), inactives show at the top dose activity change, negative = growth inhibition, usual class: inhibitors; hit rate 12% among 420,000; also: potency is read from the fitted curve at half-maximal effect; % is scaled to controls: 0 for no effect and ±100 for the full control effect; nearly all actives have a fitted effect of over 55% in size
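Cell growth measured by CellTiter-Glo luminescence after a minimum 48 h, 37 C compound exposure with 20 nM CPT in Tdp1-knockout DT40 cells stably expressing hTDP1, seeded 400/well; qHTS titration format.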
DT40 TDP1 no CPT: qHTS for Inhibitors of human tyrosyl-DNA phosphodiesterase 1 (TDP1): qHTS in cells in absence of CPT; Potency, µM (top dose mostly 46.2 µM), for inactives: at the top dose activity change, negative = growth inhibition, actives largely listed as inhibitors; hit rate 15% among 420,000; AID 686978, 2013; DT40 Tdp1-/- hTDP1 cells, no CPT, ATP luminescence, 48 h; also: potency is read from the fitted curve at half-maximal effect; % is scaled to controls: 0 for no effect and ±100 for the full control effect; nearly all actives have a fitted effect of over 55% in size
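Luminescent ATP content (CellTiter-Glo) served as the growth readout. Knockout chicken DT40 cells expressing human TDP1 were exposed to compounds without camptothecin for a minimum 48 hr at 37 °C.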
TGFb SMAD3 inh: qHTS for Inhibitors of TGF-b; Potency, µM (top dose mostly 46.1 µM), for inactives: at the highest dose activity, negative = inhibition, usual class: inhibitors; AID 588855, 2011; HepG2 CAGA-GFP TGF-b/SMAD3 reporter, GFP fluorescence, 18 h; TGF-beta stimulated, 500 pg/mL final; hit rate 1.2% among 410,000; also: potency is read from the fitted curve at half-maximal effect; % is scaled to controls: 0 for no effect and ±100 for the full control effect; nearly all actives have a fitted effect of over 65% in size
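HEPG2 CAGA-GFP reporter cells (1000/well, DMEM with 1% FBS) received compounds, then recombinant TGF-beta at 500 pg/mL final for 18 hours at 37 degrees C. Per-cell GFP summed per well was normalised to unstimulated and stimulated DMSO controls before curve fitting.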
HepG2 tox: qHTS for Inhibitors of TGF-b: Cytotox Counterscreen. HepG2 CAGA-GFP viability, ATP luminescence, 18 h. Potency, µM (doses to about 46.1 µM), for the others: at the highest dose activity change, negative = cytotoxicity, most hits filed as cytotoxic. hit rate 0.76% among 410,000; also: potency is read from the fitted curve at half-maximal effect
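HepG2 CAGA-GFP cells (1000/well, DMEM with 1% FBS) received compound, then TGF-beta at 500 pg/mL final, and were incubated 18 hours at 37 degrees C. Viability was read by CellTiter-Glo luminescence. Media-only wells were set as complete cell-killing and DMSO as no toxicity.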
S-ASM inh: Inhibitors of Secretory Acid Sphingomyelinase (S-ASM): qHTS | Potency, µM (top dose mostly 57.5 µM), without a hit: top-dose activity change, negative = inhibition, actives largely listed as inhibitors | placental ASM, HMU-PC fluorogenic substrate, 60 min | Sphingomyelin phosphodiesterase (Homo sapiens), P17405 | hit rate 0.006% among 340,000 | AID 504937, 2011; also: potency is read from the fitted curve at half-maximal effect
Target sequence (P17405 47-631 limits assumed): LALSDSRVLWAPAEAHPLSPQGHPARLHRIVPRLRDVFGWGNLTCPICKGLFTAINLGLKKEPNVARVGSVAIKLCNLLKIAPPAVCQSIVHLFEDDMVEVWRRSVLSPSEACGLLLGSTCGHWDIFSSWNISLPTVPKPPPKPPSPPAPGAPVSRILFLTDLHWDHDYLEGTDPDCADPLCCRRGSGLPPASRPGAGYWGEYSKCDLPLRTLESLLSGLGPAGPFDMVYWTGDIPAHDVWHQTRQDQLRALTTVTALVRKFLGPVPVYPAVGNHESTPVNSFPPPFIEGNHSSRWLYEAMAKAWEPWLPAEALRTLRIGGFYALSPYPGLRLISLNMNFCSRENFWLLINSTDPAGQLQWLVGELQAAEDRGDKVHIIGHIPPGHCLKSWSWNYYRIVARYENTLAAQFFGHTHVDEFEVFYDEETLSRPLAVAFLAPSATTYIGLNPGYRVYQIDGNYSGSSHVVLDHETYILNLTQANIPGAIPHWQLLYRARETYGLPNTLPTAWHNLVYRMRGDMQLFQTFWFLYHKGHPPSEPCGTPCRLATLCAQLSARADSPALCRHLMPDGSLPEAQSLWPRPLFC
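HMU-PC0 cleavage (9 uM final) by human placental ASM, 60 min at 37 °C following 10 min compound exposure at RT; stopped at pH 10, fluorescence Ex 386/Em 447 nm.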
IL-1B inflam inh: qHTS for Inhibitors of Inflammasome Signaling: IL-1-beta AlphaLISA Primary Screen; hit rate 4.7% among 360,000; AID 743279, 2014; THP-1 LPS/ATP IL-1B secretion, AlphaLISA, 16 h; active compounds read low; activity change, % at 57.5 µM; in the data active = activity change below about -50%; inconclusive = mostly about -30% to -49%; also: % is scaled to controls: 0 for no effect and ±100 for the full control effect
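Secreted IL-1B measured by AlphaLISA bead assay after 16 h compound exposure of THP-1 cells; compounds (final up to 57.5 uM) added 1 h before LPS (250 ng/mL) and ATP (1.25 mM) stimulation; lower signal means less secretion.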
An asterisk follows results filed as active; i = inactive; u = inconclusive; x = no result given. Most compounds without a hit are left out; they make up all but 19% or so of the library. Unless noted, calls follow the shape of the dose curve; as a rule, active = well fitted curve in the direction sought with a large enough effect; inconclusive = small, poorly fitted or top-dose-only effect, or another doubt; inactive = no such curve, though single readings can be large; an effect the other way counts as inactive or inconclusive.

SMILES	DT40 TDP1 CPT	DT40 TDP1 no CPT	TGFb SMAD3 inh	HepG2 tox	S-ASM inh	IL-1B inflam inh
Cc1ccc(S(=O)(=O)NC(=O)Nc2cccc(S(=O)(=O)N(C)C)c2)cc1	-18.5%	-11.5%	-8.1%	-1.8%	4.2%	4.1
CCCCCCCCNc1ncnc2[nH]ncc12	4.61µM*	3.66µM*	0.0%	-2.9%	-6.1%	-5.8
CCOC(=O)/C(C(N)=NCC(C)C)=C(/O)c1ccccc1	-24.7%	u	-0.8%	-23.6%	-0.3%	-81.0*
Cc1cn2c(=O)cc(COc3ccc(NC(=O)c4ccccc4C)cc3)nc2s1	-10.0%	-4.8%	-49.1%	-1.2%	x	x
COc1ccc(N2CCN(C(=O)CCc3c(C)nc4cc(-c5ccc(OC)cc5OC)nn4c3C)CC2)cc1	20.6µM*	16.4µM*	16.0%	-8.4%	x	x
O=C(CC1C(=O)NCCN1C/C=C/c1ccccc1)NCCCC1CCCC1 (stereo unspecified)	u	u	-0.1%	-17.5%	-1.0%	-12.6
CCN1CCCC1CNC(=O)Cn1cc(C)c(=O)[nH]c1=O (stereo unspecified)	-0.9%	-1.2%	-10.4%	-14.3%	1.1%	0.0
CCOC(=O)c1ccc(Oc2nc(NC(C)(C)C)nc(N(C)C)n2)cc1	13µM*	20.6µM*	4.8%	-15.7%	-7.0%	-14.8
CC(Sc1nc2nn(-c3ccccc3)c(=O)c-2c2n1CCCCC2)C(N)=O (stereo unspecified)	-5.9%	-20.8%	9.3%	7.0%	-1.0%	-17.8
CS(=O)(=O)N1CCN(C(=O)c2cc(-c3ccccc3)nc3ccccc23)CC1	u	-20.6%	-4.2%	-6.1%	-2.1%	9.4
O=C(N/N=C/c1ccc(N2CCCCC2)o1)c1ccccc1	9.2µM*	11.6µM*	-22.8%	-34.7%	-0.5%	-95.5*
COc1ccc(OC)c(-c2cc(C(F)(F)F)c3c(n2)sc2c(O)cc(=O)[nH]c23)c1	-23.7%	u	0.0%	3.0%	34.6%	11.2
COc1cc(CN(C(=O)c2ccccc2)c2ccccn2)cc(OC)c1OC	u	u	-20.1%	1.3%	x	x
Cc1ccc(Cn2ccnc2SCC(=O)Nc2ccc3c(c2)OCO3)cc1	12.2%	-25.8%	x	-41.9%	x	x
COC(=O)c1ccc(COC(=O)[C@@H]2CC(O)CN2S(=O)(=O)c2ccccc2[N+](=O)[O-])cc1 (stereo partly specified)	-12.3%	-16.0%	6.5%	-0.4%	-0.7%	-97.4*
CCOC(=O)c1c(C)c(-c2ccccc2)n(CC(=O)NCCCN(CC)CC)c1C	-17.2%	u	-14.9%	-23.3%	4.1%	-10.6
COc1ccc(-c2nc3cnccn3c2Nc2ccc3c(c2)OCO3)cc1	u	u	u	-6.8%	-4.1%	104.9
COc1cc(/C=C/c2nc(-c3ccccc3O)n[nH]2)cc(OC)c1OC	20.6µM*	14.6µM*	u	11.2µM*	u	-120.6*
COc1ccc(N2C(=S)NC(C)(C)CC2(C)c2ccc(OC(C)=O)cc2OC(C)=O)cc1 (stereo unspecified)	13.5%	9.9%	14.4%	7.9%	-0.5%	7.0
O=C(C1CCC(=O)N(C2CC2)C1)N1CCN(c2ccccc2Cl)CC1 (stereo unspecified)	5.6%	6.2%	1.1%	3.9%	3.5%	10.2
O=C(C[n+]1cccc2ccccc21)c1ccc(NC(=O)c2ccccc2)cc1	8.2µM*	6.51µM*	14.7%	-2.5%	-3.0%	0.0
FC(F)Sc1ccc(-n2cc(-c3ccccc3)[n+]3c2CCC3)cc1	5.8µM*	4.11µM*	1.1%	-3.1%	3.0%	0.0
COc1cccc(Nc2nc(C(N)CC(C)C)cs2)n1 (stereo unspecified)	16.4µM*	u	11.2µM*	-102.6%	x	u
O=C(Nc1ccc(F)c(F)c1)C1CCCCC1	-29.0%	-20.4%	8.9%	-12.2%	0.0%	-3.8
CCOC(=O)c1c(C)[nH]c(C2=NNC(=Nc3ccccc3)SC2)c1C	13µM*	9.2µM*	10µM*	-33.6%	-2.2%	-67.5*
SMILES	DT40 TDP1 CPT	DT40 TDP1 no CPT	TGFb SMAD3 inh	HepG2 tox	S-ASM inh	IL-1B inflam inh
CC(C)CNC(=O)c1[nH]c(C(F)(F)F)nc1-c1ccccc1	-0.6%	-10.1%	10.2%	-60.0%	x	18.9
COCCCN1C(=O)c2[nH]nc(-c3ccccc3O)c2C1c1cccc(Cl)c1 (stereo unspecified)	20.6µM*	2.91µM*	-14.4%	-8.8%	-7.5%	10.2
COc1cc(OC)cc(N2C(=O)N(Cc3ccc(C(C)(C)C)cc3)c3ccccc3S2(=O)=O)c1	u	20.6µM*	-0.6%	4.3%	x	x
CCCc1nc2cc(C)c(Br)c(C)n2c1CC1CCCCC1	4.11µM*	2.91µM*	x	x	x	u
O=S(=O)(Nc1ccc(-c2ccc(N3CCCC3)nn2)cc1)c1ccc(Cl)cc1	14.6µM*	u	0.3%	-24.4%	x	x
O=C(CN1CCN(CC(=O)Nc2ccccc2F)CC1)Nc1ccc(Cl)c(C(F)(F)F)c1	7.31µM*	6.51µM*	-10.2%	-65.5%	x	x
CN1CCN(Cc2c(O)ccc3c(=O)c(Oc4ccccc4Cl)c(C(F)(F)F)oc23)CC1	u	-7.1%	2.2%	-2.7%	0.8%	7.9
COc1ccc(N(C(=O)c2ccc(Br)o2)C2C=CS(=O)(=O)C2)c(OC)c1 (stereo unspecified)	u	18.4µM*	-0.8%	8.2%	-0.5%	9.4
CC(C)Oc1ccc(C(=O)NCC(c2ccc(N(C)C)cc2)N2CCc3ccccc32)cc1 (stereo unspecified)	9.2µM*	20.6µM*	-10.1%	-25.5%	x	x
CCOC(=O)c1sc(NC(=O)Cc2ccc(F)cc2)nc1C	0.5%	23.5%	6.5%	-0.1%	2.3%	7.1
CC(=O)N1CCCC(C)(C(=O)Nc2ccc3nc(C)ccc3c2)C1 (stereo unspecified)	-8.3%	-5.7%	5.1%	4.1%	x	47.2
CCOc1ccccc1C(=O)Nc1ccc2nc(N3CCN(c4ncccn4)CC3)cc(C)c2c1	18.4µM*	9.2µM*	-0.2%	-24.8%	190.1%	u
COc1cc2oc(=O)cc(CN3CCCCCCC3)c2cc1Cl	-28.5%	-16.7%	u	-12.8%	x	19.4
O=C(CP(=O)(c1ccccc1)c1ccccc1)Nc1cccc(CP(=O)(c2ccccc2)c2ccccc2)c1	u	23.1µM*	0.0%	-17.8%	2.6%	u
